LASV entry inh: Lassa virus entry inhibition; Lassa virus pseudotype entry inhibition, cell reporter; Potency, µM (highest dose often 37.9 µM), without a hit: at the highest dose activity change, negative = inhibition, actives largely listed as inhibitors; 300,000 compounds, 1.2% hits; AID 540256; calls by dose curve; tested in HEK293 cells; also: potency is read from the fitted curve at half-maximal effect; % is scaled to controls: 0 for no effect and ±100 for the full control effect; nearly all actives have a fitted effect of over 50% in size
CHX counter: counter-screen hit for Shiga toxin inhibitors, cycloheximide | cell reporter, cycloheximide protein synthesis inhibition counterscreen | max response, % | 300,000 compounds, 12% hits | AID 2314; in the data active = max response mostly above about 13%, no sharp cut-off; inactive = mostly below about 14%; also: read at 38.3 µM for the half of the compounds with a filed dose; 0% is about no effect
MARV entry inh: blocks Marburg virus binding to or entry into cells; Marburg virus pseudotyped entry inhibition, cell reporter; Potency, µM (series often up to 37.8 µM), without a hit: at the top dose activity change, negative = inhibition, hits mostly inhibitors; 300,000 compounds, 1.8% hits; AID 540276; calls by dose curve; tested in HEK293 cells; also: potency is read from the fitted curve at half-maximal effect; % is scaled to controls: 0 for no effect and ±100 for the full control effect
Shiga toxin inh: inhibitors of Shiga toxin in Vero cells. Vero cells, Shiga toxin protein synthesis inhibition reporter. inhibition, % at 38.7 µM. 290,000 compounds, 9.2% hits; in the data active = inhibition mostly above about 28%, no sharp cut-off; inactive = mostly below about 43%; also: 0% is about no effect
Starred values were filed as active, the others as inactive; ? = inconclusive; . = not tested or not shown; + = active, no number; [ ] = remark or other dose. An excerpt weighted towards active compounds, which were near 12% of everything screened.

SMILES	LASV entry inh	CHX counter	MARV entry inh	Shiga toxin inh
COc1ccc2c(c1)-c1nc(NC(=O)c3cccs3)sc1CC2	?	24.3*	?	75.5*
Cc1ccc2cc(CNC(C)(C)C)c(=O)[nH]c2c1	-21.5%	17.6*	-8.7%	-5.3
N#C/C(=C\C=C\c1ccccc1[N+](=O)[O-])c1nc(-c2ccc3c(c2)OCO3)cs1	-0.8%	-1.1	-6.5%	-4.2
Cc1ccc(OCC(=O)Nc2cccc(O)c2)cc1C	?	40.3*	18.7%[46.1 µM]	78.6*
O=C(CCC(=O)N1CCCc2ccccc21)N1CCN(S(=O)(=O)c2ccccc2)CC1	-3.4%	-2.2	-4.3%	32.3
Cc1ccc(C)c(CNC(=O)Nc2ccccc2)c1	-12.7%	30.5*	3.8%[46.1 µM]	74.3*
CCSc1nccc(-c2nn(-c3ccc(C)cc3)ccc2=O)n1	?	9.2	?	-23.0
O=C(CN(Cc1ccco1)C(=O)c1ccc(Cl)cc1)Nc1ccc(Cl)c(Cl)c1	4.1%	3.9	?	23.3
COC1=CC2C(=O)C(C1=O)[C@H](c1ccccc1)[C@H]2C (some centres undefined)	.	.	-3.1%[14.2 µM]	.
O=C(CSCc1ccccc1Cl)N1CCN(c2ccc(F)cc2)CC1	10.5%[46.1 µM]	.	.	.
COc1ccc(N=C(N)SCc2ccccn2)cc1	?	31.0*	-23.5%	46.1*
CCOc1ccc(-c2nnn(CC(=O)NCc3ccco3)n2)cc1OCC	-0.5%	-2.2	-0.1%	-1.3
Cc1nnc(SCC(=O)NNC(=O)C(C)C)[nH]c1=O	28.9%	3.0	3.1%	-2.3
Cn1c(=O)c2ncn(CC(=O)Nc3cccc(-c4nc5ccccc5s4)c3)c2n(C)c1=O	?	53.5*	?	118.0*
CCc1cccc2c1NC(=O)C2(O)N1CCCC(C)C1 (centres undefined)	9.9%	11.6	12.8%	.
CC(C)(C)NC(=O)c1ccccc1-c1nc2ccccc2s1	.	-1.9	.	20.6
Oc1ccc(Br)cc1-c1cc(-c2ccccc2F)[nH]n1	23.7%	64.4*	-10.7%	77.1*
CC(C)Oc1cccc(C(=O)C2CCCN(Cc3ccon3)C2)c1 (centres undefined)	-6.4%[46.1 µM]	8.4*	?	24.5
COc1ccc(/C=C/CN2CCCC(CCC(=O)NCc3ccc(F)c(F)c3)C2)cc1 (centres undefined)	0.4%	9.2	7.94µM*	-6.7
CCc1cc(C(=O)O)c(NC(=O)/C=C/c2ccc(OC)cc2)s1	.	31.6*	.	36.9
O=C(Nc1nnc(-c2ccc3c(c2)CCCC3)o1)c1ccccc1	.	20.2*	.	+
CC(=O)NC(=S)NNC(=O)COc1ccc(Br)cc1	.	21.3*	.	31.9
Cn1cnnc1SCC(=O)c1ccc2c(c1)CCCC2	29.8%	32.3*	?	68.7*
Clc1ccc(CNc2ccccc2NCc2ccc(Cl)nc2)cn1	?	15.4	?	-6.8
N#Cc1c(-c2ccccc2F)cc(C2CC2)nc1SCC(=O)c1cccs1	-20.2%	12.9*	-3.1%	-12.1
SMILES	LASV entry inh	CHX counter	MARV entry inh	Shiga toxin inh
Cc1ccnc(NC2CCCCC2)c1	21.4%	30.6*	23.7%	108.9*
CC(C)NC(=O)CSc1nnc(-c2ccc(S(=O)(=O)N3CCCC3)cc2)n1CC1CCCO1 (centres undefined)	7.0%	-1.6	0.3%	-10.9
O=C(N1CCOCC1)N1CCN(c2nc(-c3ccc(F)cc3)cs2)CC1	?	10.2	1.0%	-3.4
O=c1[nH]cccc1-c1nc2ccccc2[nH]1	?	21.5*	17.4%[46.1 µM]	54.6*
CCOC(=O)CSc1nc(C2CC2)cc(-c2ccc(Cl)cc2)c1C#N	-14.1%	-5.5	-1.1%	13.6
C=C(C)C1CC=C(C)/C(=N/NC(=O)COc2ccc(Cl)cc2)C1 (centres undefined)	-24.5%	-4.9	24.1%	-11.0
COc1ccccc1CN1CC(C(=O)N(C)Cc2nc(C)cs2)CCC1=O (centres undefined)	.	17.0*	.	38.6
CC(C)C(=O)Nc1nnc(SCc2cc(=O)n3ccccc3n2)s1	14.5%[46.1 µM]	.	.	.
COc1cc(OC)c(C2CC(=O)N3CN(c4ccc(C)cc4)CSC3=C2C#N)cc1OC (centres undefined)	18.7%	12.2	2.9%	40.7*
Cc1cccc(NC(=O)CC2c3ccccc3Oc3ccccc32)c1	26.3%[46.1 µM]	0.6	1.0%	-6.3
Cc1ccc(C(=O)CC(=O)COc2ccc(Cl)cc2)cc1	-4.2%	17.5*	9.7%[46.1 µM]	26.9
O=C(c1ccco1)N1CCN(Cc2nc(-c3cccs3)no2)CC1	.	11*	.	35*
NC(=S)n1[nH]c(-c2ccc([N+](=O)[O-])cc2)c(N=Nc2cccc([N+](=O)[O-])c2)c1=O	?	4.7	?	15.4
COC(=O)c1ccc(C(=O)OC)c(NC(=O)c2cc3nc(-c4ccc(C)cc4)cc(C(F)(F)F)n3n2)c1	-15.7%[46.1 µM]	.	?	.
COc1ccccc1C(=O)Nc1nnc(C)s1	-2.6%	39.0*	?	81.4*
CC1CCCCN1C(=O)CSc1nnc(-c2cccc(Cl)c2)o1 (centres undefined)	-1.1%[46.1 µM]	.	?	.
COc1ccc(C(=O)N2N=C(c3ccccc3)CC2(O)C(F)(F)F)cc1 (centres undefined)	?	6.5	12.6µM*	12.7
